# Measured values from the supplement of paper PMC10849652.
# The full data set covers some 8,800 targets. This sample favours those with a hit. About 0.5% of all pairs of compound and target were hits. A number with no mark means an inactive call.
# What was measured:
# Experiment in all cases: log2 fold change, soluble protein after heating vs DMSO (PISA); higher = thermal stabilisation; K562 lysate, 10 uM; active = over 0.2 and 3.5 SD of the protein, either way, in both replicates (recomputed)
# vemurafenib = compound: CCCS(=O)(=O)Nc1ccc(F)c(C(=O)c2c[nH]c3ncc(-c4ccc(Cl)cc4)cc23)c1F [vemurafenib]
# In short: (§1)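 A 30 min treatment with 10 μM compound was applied to crude K562 extract at 1 mg/mL protein in PBS pH 7.4 with 1 mM MgCl2. Heating for 3 min spanned 48°C-58°C, after which aliquots were pooled, adjusted to 0.5% NP-40 at 4°C and spun at 21,000xg for 90 min. TMTpro 16plex LC-MS/MS of the supernatant, with channel sums equalised, gave values recorded as log-two fold change in thermal stability against solvent controls, from duplicates.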
# [1] = compound: CCCS(=O)(=O)Nc1ccc(F)c(C(=O)c2c[nH]c3ncc(Cl)cc23)c1F
# In short: as §1
# barasertib = compound: CCN(CCCOc1ccc2c(Nc3cc(CC(=O)Nc4cccc(F)c4)[nH]n3)ncnc2c1)CCOP(=O)(O)O [barasertib]
# In short: as §1
# [2] = compound: CC[C@@H]1C(=O)N(C)c2cnc(Nc3ccc(C(=O)NC4CCN(C)CC4)cc3OC)nc2N1C1CCCC1
# In short: as §1
# volasertib = compound: CC[C@@H]1C(=O)N(C)c2cnc(Nc3ccc(C(=O)N[C@H]4CC[C@H](N5CCN(CC6CC6)CC5)CC4)cc3OC)nc2N1C(C)C [volasertib]
# In short: as §1
# [3] = compound: CCn1c(C(=O)N(C2CC2)C2CC2)cc2c3c(ncn3C)c(Nc3cc(C)n(C)n3)nc21
# In short: as §1
# [4] = compound: CCn1cc(-c2ccnc3[nH]c(-c4cccc(CN(C)C)c4)cc23)c(-c2ccc(NC(=O)N(C)C)cc2)n1
# In short: as §1
# [5] = compound: CN1CCC(CNc2ccc3ncc(-c4cccc(OC(F)(F)F)c4)n3n2)CC1
# In short: as §1
# saracatinib = compound: CN1CCN(CCOc2cc(OC3CCOCC3)c3c(Nc4c(Cl)ccc5c4OCO5)ncnc3c2)CC1 [saracatinib]
# In short: as §1
# sotrastaurin = compound: CN1CCN(c2nc(C3=C(c4c[nH]c5ccccc45)C(=O)NC3=O)c3ccccc3n2)CC1 [sotrastaurin]
# In short: as §1
# alvocidib = compound: CN1CC[C@H](c2c(O)cc(O)c3c(=O)cc(-c4ccccc4Cl)oc23)[C@H](O)C1 [alvocidib]
# In short: as §1
# Tubastatin A = compound: CN1CCc2c(c3ccccc3n2Cc2ccc(C(=O)NO)cc2)C1 [Tubastatin A]
# In short: as §1
# [6] = compound: CNC(=O)C1=CC=CC=C1NC2=NC(=NC=C2Cl)NC3=C(C=C(C=C3)N4CCOCC4)OC
# In short: as §1
# defactinib = compound: CNC(=O)c1ccc(Nc2ncc(C(F)(F)F)c(NCc3nccnc3N(C)S(C)(=O)=O)n2)cc1 [defactinib]
# In short: as §1
# [7] = compound: CNc1nc(-c2ccc3c(N)n[nH]c3c2)cc(N2C[C@@H](C(=O)NC3CCCCC3)CC[C@H]2C)n1
# In short: as §1
# encorafenib = compound: COC(=O)N[C@@H](C)CNc1nccc(-c2cn(C(C)C)nc2-c2cc(Cl)cc(NS(C)(=O)=O)c2F)n1 [encorafenib]
# In short: as §1
# [8] = compound: COC(=O)[C@H](CCSC)NC(=O)C1=C(C=C(C=C1)NC[C@H](CS)N)C2=CC=CC=C2
# In short: as §1
# alisertib = compound: COc1cc(Nc2ncc3c(n2)-c2ccc(Cl)cc2C(c2c(F)cccc2OC)=NC3)ccc1C(=O)O [alisertib]
# In short: as §1
# [9] = compound: COc1cc2nc(-c3cc(F)ccc3O)nc(N[C@@H]3CNC[C@H]3C(C)(C)O)c2cc1OC
# In short: as §1
# gefitinib = compound: COc1cc2ncnc(Nc3ccc(F)c(Cl)c3)c2cc1OCCCN1CCOCC1 [gefitinib]
# In short: as §1
# UniProt Q5VT25, sequence (Q5VT25 whole entry, looked up): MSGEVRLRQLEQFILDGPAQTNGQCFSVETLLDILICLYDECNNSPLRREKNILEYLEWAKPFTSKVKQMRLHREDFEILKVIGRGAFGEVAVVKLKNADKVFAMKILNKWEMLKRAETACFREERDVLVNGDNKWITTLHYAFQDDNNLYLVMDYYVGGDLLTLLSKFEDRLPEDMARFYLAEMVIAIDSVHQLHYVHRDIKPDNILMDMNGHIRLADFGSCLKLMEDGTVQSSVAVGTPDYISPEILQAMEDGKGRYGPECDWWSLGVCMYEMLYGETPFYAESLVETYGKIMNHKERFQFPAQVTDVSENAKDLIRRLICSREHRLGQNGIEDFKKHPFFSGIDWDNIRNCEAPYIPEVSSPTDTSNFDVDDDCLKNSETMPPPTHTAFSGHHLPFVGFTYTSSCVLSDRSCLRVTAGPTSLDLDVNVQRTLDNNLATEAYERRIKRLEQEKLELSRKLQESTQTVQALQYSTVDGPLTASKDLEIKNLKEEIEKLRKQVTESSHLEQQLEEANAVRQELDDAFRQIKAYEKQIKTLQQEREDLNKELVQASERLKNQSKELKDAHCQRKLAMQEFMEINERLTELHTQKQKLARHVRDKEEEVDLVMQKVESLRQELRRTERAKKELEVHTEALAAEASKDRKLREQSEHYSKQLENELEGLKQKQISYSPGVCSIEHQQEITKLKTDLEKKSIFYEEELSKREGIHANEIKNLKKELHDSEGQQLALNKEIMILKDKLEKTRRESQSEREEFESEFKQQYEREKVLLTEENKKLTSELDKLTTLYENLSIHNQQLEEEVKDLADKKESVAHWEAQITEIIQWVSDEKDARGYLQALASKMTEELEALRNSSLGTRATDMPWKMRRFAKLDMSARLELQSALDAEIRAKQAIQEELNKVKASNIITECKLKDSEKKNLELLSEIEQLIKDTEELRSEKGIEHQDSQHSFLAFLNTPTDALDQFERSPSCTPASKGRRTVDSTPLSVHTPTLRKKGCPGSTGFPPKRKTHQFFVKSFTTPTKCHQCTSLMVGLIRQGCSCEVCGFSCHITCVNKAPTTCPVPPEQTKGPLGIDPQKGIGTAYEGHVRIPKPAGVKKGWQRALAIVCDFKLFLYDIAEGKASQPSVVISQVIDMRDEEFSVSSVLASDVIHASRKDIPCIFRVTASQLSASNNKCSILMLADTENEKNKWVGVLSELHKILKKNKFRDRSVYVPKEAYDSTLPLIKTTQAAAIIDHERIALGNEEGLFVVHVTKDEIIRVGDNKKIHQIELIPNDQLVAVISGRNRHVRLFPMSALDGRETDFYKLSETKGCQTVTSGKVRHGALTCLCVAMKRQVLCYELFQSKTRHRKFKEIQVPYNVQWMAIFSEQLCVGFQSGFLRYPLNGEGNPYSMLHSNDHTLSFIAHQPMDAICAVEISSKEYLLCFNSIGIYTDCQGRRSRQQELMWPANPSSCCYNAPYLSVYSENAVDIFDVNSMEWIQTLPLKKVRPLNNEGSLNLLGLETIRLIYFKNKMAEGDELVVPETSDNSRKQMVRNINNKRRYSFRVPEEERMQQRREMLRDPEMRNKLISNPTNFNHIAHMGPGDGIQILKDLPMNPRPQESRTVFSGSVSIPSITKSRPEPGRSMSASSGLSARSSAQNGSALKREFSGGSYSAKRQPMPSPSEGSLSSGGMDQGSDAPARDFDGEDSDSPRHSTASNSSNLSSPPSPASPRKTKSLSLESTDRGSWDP
# UniProt P11274, sequence (P11274 whole entry, looked up): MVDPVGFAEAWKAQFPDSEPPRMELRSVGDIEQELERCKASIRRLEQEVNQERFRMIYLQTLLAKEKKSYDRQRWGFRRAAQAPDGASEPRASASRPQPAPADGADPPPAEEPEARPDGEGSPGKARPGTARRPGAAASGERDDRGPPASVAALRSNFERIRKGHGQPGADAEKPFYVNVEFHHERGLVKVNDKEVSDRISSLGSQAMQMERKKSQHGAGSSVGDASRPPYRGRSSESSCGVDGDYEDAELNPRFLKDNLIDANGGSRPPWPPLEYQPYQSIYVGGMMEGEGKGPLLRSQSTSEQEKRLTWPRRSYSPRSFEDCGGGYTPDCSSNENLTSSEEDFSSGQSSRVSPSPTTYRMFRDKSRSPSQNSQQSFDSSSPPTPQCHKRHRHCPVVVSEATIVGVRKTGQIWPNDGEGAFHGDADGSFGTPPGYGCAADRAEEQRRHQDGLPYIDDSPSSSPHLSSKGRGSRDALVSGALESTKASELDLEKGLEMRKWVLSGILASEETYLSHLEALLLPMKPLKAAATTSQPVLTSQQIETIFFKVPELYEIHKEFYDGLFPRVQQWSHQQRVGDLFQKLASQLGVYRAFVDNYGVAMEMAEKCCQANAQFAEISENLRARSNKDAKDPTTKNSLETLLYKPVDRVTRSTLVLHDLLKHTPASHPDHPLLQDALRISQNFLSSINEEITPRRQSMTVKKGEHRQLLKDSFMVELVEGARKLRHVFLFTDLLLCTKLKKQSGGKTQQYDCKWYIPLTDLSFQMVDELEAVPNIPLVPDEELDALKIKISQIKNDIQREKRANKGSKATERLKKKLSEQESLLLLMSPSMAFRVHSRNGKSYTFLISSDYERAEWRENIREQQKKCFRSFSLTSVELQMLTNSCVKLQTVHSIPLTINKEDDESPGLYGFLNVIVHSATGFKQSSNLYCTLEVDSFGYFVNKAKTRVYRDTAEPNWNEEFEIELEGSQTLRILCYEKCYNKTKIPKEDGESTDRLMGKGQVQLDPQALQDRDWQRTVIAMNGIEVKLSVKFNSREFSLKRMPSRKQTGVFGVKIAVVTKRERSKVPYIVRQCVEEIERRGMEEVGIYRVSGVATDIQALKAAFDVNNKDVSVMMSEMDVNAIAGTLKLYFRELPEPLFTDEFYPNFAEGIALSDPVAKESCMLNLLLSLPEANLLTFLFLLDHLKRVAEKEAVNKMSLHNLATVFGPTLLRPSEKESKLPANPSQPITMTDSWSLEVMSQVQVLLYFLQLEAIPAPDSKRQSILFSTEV
# UniProt Q9NW68, sequence (Q9NW68 whole entry, looked up): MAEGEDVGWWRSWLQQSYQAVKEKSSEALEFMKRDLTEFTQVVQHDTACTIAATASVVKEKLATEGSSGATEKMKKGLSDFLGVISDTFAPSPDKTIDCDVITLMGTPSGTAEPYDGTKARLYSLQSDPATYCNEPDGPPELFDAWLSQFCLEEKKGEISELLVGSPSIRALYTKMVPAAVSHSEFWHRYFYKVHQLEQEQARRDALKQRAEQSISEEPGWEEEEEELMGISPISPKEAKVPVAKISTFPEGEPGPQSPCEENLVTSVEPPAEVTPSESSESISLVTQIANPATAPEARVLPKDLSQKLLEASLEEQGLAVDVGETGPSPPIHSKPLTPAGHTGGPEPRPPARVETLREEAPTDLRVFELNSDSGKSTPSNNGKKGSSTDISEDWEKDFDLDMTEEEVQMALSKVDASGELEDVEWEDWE
# UniProt Q9NXV6, sequence (Q9NXV6 whole entry, looked up): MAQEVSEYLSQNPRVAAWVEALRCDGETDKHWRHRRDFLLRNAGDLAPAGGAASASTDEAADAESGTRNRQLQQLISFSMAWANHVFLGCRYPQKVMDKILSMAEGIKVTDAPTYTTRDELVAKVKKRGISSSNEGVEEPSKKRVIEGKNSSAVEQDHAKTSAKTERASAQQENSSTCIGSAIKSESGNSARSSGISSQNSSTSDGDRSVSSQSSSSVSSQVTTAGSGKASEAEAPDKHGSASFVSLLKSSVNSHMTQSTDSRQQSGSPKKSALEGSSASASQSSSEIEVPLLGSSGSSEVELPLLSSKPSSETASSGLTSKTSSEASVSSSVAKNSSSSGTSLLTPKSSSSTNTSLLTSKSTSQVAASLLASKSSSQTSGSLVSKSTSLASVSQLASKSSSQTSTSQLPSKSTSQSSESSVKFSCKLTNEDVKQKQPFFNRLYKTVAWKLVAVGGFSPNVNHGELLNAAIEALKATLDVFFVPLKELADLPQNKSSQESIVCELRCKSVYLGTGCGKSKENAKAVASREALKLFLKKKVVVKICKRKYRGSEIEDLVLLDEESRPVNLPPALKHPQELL
# UniProt Q9HB09, sequence (Q9HB09 whole entry, looked up): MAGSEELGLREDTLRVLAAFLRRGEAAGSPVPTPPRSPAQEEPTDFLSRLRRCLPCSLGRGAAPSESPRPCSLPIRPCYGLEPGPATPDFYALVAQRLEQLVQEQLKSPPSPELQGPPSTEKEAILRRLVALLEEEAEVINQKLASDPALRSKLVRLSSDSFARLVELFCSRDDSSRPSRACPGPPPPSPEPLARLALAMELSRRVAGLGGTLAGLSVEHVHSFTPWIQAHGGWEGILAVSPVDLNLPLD
# UniProt P40227, sequence (P40227 whole entry, looked up): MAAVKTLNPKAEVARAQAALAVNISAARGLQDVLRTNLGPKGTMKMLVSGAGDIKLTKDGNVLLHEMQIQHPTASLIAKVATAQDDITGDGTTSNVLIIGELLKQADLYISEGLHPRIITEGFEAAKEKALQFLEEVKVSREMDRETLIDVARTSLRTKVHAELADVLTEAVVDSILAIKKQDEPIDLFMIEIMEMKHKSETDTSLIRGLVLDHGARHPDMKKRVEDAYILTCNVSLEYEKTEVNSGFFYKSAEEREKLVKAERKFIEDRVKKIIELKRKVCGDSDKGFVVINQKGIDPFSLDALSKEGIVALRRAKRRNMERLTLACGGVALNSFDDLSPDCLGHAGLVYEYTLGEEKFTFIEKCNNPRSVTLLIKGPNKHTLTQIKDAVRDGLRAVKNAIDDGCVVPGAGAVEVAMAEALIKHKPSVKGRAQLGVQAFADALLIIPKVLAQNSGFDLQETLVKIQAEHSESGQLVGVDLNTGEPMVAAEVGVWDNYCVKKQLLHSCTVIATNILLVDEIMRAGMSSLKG
# UniProt Q9UL45, sequence (Q9UL45 whole entry, looked up): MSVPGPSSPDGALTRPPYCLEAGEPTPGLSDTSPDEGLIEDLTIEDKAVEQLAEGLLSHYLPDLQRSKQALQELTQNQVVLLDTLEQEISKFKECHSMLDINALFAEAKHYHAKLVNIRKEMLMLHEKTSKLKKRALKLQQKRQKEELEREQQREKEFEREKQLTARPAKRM
Target,log2 fold change (vemurafenib),log2 fold change [1],log2 fold change (barasertib),log2 fold change [2],log2 fold change (volasertib),log2 fold change [3],log2 fold change [4],log2 fold change [5],log2 fold change (saracatinib),log2 fold change (sotrastaurin),log2 fold change (alvocidib),log2 fold change (Tubastatin A),log2 fold change [6],log2 fold change (defactinib),log2 fold change [7],log2 fold change (encorafenib),log2 fold change [8],log2 fold change (alisertib),log2 fold change [9],log2 fold change (gefitinib)
ATP6V0A2 (UniProt Q9Y487),-0.035,0.013,0.037,0.071,0.005,0.017,-0.117,0.14,-0.007,0.029,-0.129,0.091,0.022,0.008,0.001,0.03,-0.027,0.015,0.048,0.036
CDKN2AIP (UniProt Q9NXV6),0.017,0.022,-0.028,0.082,-0.008,-0.026,-0.049,0.03,-0.004,0.01,-0.008,-0.066,-0.016,-0.011,0.054,0.023,0.236 (active),0.021,-0.003,-0.073
CEP120 (UniProt Q8N960),0.052,-0.098,0.033,-0.411,0.029,-0.134,-0.233,0.119,0.008,0.034,-0.046,0.098,-0.096,-0.025,0.273,0.065,-0.117,0.141,0.038,0.119
BCR (UniProt P11274),0.012,0.043,-0.021,-0.062,-0.056,0.015,-0.112,-0.029,0.024,-0.018,-0.007,-0.181,0.002,-0.008,-0.005,0.036,0.085,-0.008,-0.021,-0.024
C1orf112 (UniProt Q9NSG2),0,0.006,-0.04,-0.065,0.034,0.037,0.171,-0.059,0.065,0.025,-0.247,-0.181,0.077,0.038,-0.082,0.037,0.096,-0.032,-0.046,-0.004
BUB1B isoform 3 (UniProt O60566),0.024,0.024,0.03,-0.012,-0.014,0.01,0.13,-0.05,-0.006,0.009,-0.032,-0.122,0.018,-0.012,0.018,0.033,0.018,0.002,0.011,-0.005
BRD4 (UniProt O60885),0.049,0.016,-0.007,0.538 (active),0.217 (active),-0.008,-0.007,0.037,-0.025,-0.012,-0.003,-0.001,0.02,-0.05,0.036,0,0.03,0.038,-0.03,0.034
BSDC1 (UniProt Q9NW68),0.027,0.053,0.078,0.099,0.018,-0.01,-0.027,0.041,0.03,-0.019,-0.033,0.052,0.018,0.031,-0.025,0.112,-0.149,0.026,-0.031,-0.017
BCL2L12 (UniProt Q9HB09),-0.032,0.08,0.166,0.013,-0.06,0.087,0.018,0.116,0.057,-0.007,0.012,0.016,-0.087,0.113,-0.059,-0.207,0.023,0.008,0.1,-0.062
CELF1 isoform 4 (UniProt Q92879),0.024,0.014,0.03,-0.044,-0.133,0.012,0.08,-0.08,0.035,0.054,0,-0.167,0.034,0.049,-0.059,0.108,-0.031,0.048,-0.026,0.056
BLOC1S6 (UniProt Q9UL45),0.005,0.007,-0.012,0.013,0.032,0.043,0.048,0.009,-0.034,-0.06,-0.028,0.033,0.051,0.014,0.082,0.147,0.056,-0.22,-0.036,0.047
CDC42BPA isoform 6 (UniProt Q5VT25),0.01,0.036,-0.006,-0.111,-0.043,0.021,0.062,-0.118,-0.021,-0.023,-0.099,-0.13,-0.015,-0.002,-0.065,0.017,0.093,-0.005,-0.019,-0.004
ATG4A (UniProt Q8WYN0),-0.045,0.033,0.012,-0.047,-0.015,0.008,0.027,-0.045,0.034,-0.043,0,-0.104,0.042,0.036,0.01,0.037,-0.087,-0.016,-0.001,0.052
CDK1 (UniProt P06493),0.012,-0.017,-0.029,-0.041,-0.037,-0.006,-0.056,-0.049,0.016,-0.002,0.036,-0.032,-0.017,-0.035,-0.021,0.011,0.036,0.002,0.328 (active),-0.03
CCT6A (UniProt P40227),-0.026,-0.005,-0.03,-0.006,0.024,0.011,-0.024,-0.002,-0.004,-0.001,0.027,0.025,0.006,-0.018,-0.001,-0.015,-0.024,0.012,-0.003,-0.021
CCPG1 isoform 5 (UniProt Q9ULG6),0.082,-0.038,0.034,0.066,0,0.071,-0.081,0.04,0.049,0.051,0.029,0.006,0.028,-0.03,-0.02,0.049,-0.165,-0.073,0.303 (active),-0.061
